Measurements published in publication PMC7862700, “An all-to-all approach to the identification of sequence-specific readers for epigenetic DNA modifications on cytosine”.

Columns and labels:
Assay in all cases: DAPPL (digital affinity profiling via proximity ligation, sequencing); 10 mM Tris-HCl pH 7.5, 50 mM NaCl, 1 mM DTT, 4% glycerol, room temperature, 30 min; GST-TFs on glutathione beads, 16-mer random dsDNA library, 0.1% formaldehyde crosslink after washing; high values mean tight binding
Details in all cases: protein: recombinant; tags: N-terminal GST; dsDNA, one strand shown
GABPA = target: T1, GABPA (Homo sapiens, UniProt Q06546 1-454)
T1 sequence: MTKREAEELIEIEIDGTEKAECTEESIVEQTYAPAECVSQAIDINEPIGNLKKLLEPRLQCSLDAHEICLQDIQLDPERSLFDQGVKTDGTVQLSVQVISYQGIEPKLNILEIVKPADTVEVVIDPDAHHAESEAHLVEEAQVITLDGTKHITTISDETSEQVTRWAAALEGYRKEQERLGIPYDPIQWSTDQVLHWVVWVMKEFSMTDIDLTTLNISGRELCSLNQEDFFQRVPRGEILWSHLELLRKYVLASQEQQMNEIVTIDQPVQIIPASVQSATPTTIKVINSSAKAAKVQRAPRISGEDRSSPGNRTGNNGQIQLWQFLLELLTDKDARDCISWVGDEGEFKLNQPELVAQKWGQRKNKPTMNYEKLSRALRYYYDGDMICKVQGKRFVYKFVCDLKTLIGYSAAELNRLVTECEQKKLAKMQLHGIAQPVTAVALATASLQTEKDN
Summary of the method: (§1)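 A tag-only sample was pooled with DNA-barcoded human transcription factors that had been expressed in yeast as GST fusions and captured on glutathione beads. The pools were incubated for 30 min at room temperature with 200 nmole of a random double-stranded 16-mer DNA library in Tris/NaCl/DTT/glycerol buffer, then washed, crosslinked with 0.1% formaldehyde, proximity-ligated (BsaI/T4 ligase, 1 h, 37 °C), PCR-amplified and sequenced on an Illumina NextSeq500. Binding signal is each hexamer's read frequency for a factor divided by its frequency for the tag-only sample.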

ELF1 = ELF1 (Homo sapiens, UniProt P32519 1-619)
Sequence of ELF1 (P32519 whole entry): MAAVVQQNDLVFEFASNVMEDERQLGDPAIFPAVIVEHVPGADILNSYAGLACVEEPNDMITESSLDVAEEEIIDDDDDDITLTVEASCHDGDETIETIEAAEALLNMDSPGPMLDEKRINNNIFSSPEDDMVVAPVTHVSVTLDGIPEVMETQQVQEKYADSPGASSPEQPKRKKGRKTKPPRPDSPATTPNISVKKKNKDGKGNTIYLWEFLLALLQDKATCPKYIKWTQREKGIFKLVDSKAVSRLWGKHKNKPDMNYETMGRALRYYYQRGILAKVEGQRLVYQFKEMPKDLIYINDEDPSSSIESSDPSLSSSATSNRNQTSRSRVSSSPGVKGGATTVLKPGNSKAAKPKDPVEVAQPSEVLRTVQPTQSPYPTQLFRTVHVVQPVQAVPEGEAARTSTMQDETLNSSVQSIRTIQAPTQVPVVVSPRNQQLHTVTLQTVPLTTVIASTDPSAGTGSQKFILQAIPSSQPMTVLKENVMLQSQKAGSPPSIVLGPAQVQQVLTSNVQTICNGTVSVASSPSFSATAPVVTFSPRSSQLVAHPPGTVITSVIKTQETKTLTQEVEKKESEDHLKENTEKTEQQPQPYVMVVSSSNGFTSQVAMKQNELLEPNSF
Summary of the method: as §1

SPIB = SPIB (Homo sapiens, UniProt Q01892 1-262)
Sequence of SPIB (Q01892 whole entry): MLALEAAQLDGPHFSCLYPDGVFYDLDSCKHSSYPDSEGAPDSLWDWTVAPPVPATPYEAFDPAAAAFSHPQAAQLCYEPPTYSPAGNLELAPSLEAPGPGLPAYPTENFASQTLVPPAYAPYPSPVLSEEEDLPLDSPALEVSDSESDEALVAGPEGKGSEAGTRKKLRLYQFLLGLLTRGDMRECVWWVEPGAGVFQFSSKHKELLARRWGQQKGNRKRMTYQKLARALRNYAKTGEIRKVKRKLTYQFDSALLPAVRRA
Summary of the method: as §1

FEV = target: T2, FEV (Homo sapiens, UniProt Q99581 1-238)
T2 sequence: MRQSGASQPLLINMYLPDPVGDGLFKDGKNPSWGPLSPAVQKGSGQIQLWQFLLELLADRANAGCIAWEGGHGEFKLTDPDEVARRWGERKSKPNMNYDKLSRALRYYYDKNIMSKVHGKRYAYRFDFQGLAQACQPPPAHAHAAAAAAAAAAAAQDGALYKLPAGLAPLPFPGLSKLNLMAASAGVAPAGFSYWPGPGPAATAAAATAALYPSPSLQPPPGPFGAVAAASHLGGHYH
Summary of the method: as §1

ETV5 = ETV5 (Homo sapiens, UniProt P41161 1-510)
Sequence of ETV5 (P41161 whole entry): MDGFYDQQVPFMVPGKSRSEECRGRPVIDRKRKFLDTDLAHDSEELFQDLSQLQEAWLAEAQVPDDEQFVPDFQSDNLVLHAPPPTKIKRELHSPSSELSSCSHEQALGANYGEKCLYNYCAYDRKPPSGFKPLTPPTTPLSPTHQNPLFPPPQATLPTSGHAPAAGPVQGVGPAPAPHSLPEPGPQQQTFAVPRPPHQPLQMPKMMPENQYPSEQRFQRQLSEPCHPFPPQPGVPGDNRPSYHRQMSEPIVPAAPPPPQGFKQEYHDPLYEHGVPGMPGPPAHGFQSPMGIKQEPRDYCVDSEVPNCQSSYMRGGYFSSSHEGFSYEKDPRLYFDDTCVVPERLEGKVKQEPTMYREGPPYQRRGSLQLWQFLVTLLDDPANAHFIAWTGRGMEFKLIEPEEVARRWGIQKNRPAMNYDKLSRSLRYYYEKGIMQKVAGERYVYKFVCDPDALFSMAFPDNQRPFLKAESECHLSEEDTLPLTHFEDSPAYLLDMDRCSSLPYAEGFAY
Summary of the method: as §1

ELF4 = ELF4 (Homo sapiens, UniProt Q99607 1-663)
Sequence of ELF4 (Q99607 whole entry): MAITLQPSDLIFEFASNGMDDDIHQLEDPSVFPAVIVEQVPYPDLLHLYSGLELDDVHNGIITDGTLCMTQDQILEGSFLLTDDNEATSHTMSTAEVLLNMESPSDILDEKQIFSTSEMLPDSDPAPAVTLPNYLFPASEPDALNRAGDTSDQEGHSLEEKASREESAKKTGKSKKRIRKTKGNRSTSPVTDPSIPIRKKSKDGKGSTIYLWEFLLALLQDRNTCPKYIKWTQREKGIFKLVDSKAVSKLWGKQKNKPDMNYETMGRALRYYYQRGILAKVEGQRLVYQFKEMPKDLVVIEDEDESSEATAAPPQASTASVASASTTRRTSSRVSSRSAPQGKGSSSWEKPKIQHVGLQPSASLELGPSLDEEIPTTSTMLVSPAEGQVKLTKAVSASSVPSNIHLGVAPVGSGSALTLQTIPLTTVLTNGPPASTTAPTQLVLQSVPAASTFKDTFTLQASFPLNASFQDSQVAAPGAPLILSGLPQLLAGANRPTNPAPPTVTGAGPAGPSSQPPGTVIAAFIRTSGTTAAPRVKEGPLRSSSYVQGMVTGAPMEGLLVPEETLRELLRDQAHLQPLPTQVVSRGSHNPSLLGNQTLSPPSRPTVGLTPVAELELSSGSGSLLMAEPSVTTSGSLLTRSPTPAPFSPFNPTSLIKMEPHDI
Summary of the method: as §1

ELK4 = target: T3, ELK4 (Homo sapiens, UniProt P28324-2 1-405)
T3 sequence: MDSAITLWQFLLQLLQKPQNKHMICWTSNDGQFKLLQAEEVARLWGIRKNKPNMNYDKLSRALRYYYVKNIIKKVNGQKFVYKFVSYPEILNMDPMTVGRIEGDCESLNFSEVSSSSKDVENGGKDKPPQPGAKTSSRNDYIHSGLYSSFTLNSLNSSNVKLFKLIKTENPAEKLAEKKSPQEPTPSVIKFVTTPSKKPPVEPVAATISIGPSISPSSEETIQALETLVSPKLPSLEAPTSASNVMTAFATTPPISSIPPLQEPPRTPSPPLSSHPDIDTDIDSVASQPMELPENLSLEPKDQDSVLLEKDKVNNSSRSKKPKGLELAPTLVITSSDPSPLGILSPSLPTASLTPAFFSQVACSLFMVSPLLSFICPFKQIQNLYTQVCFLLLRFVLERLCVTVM
Summary of the method: as §1

ETV2 = target: T4, ETV2 (Homo sapiens, UniProt O00321 1-342)
T4 sequence: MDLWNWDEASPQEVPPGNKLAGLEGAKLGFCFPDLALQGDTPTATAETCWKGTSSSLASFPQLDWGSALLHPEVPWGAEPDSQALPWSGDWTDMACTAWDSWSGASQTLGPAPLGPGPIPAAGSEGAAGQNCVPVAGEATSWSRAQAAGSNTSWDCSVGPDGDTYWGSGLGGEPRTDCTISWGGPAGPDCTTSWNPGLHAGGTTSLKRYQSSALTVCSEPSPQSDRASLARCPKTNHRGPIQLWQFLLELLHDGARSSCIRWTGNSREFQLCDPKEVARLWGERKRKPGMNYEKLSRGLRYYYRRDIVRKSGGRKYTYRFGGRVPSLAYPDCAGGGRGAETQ
Summary of the method: as §1

ETV1 = ETV1 (Homo sapiens, UniProt P50549 1-477)
Sequence of ETV1 (P50549 whole entry): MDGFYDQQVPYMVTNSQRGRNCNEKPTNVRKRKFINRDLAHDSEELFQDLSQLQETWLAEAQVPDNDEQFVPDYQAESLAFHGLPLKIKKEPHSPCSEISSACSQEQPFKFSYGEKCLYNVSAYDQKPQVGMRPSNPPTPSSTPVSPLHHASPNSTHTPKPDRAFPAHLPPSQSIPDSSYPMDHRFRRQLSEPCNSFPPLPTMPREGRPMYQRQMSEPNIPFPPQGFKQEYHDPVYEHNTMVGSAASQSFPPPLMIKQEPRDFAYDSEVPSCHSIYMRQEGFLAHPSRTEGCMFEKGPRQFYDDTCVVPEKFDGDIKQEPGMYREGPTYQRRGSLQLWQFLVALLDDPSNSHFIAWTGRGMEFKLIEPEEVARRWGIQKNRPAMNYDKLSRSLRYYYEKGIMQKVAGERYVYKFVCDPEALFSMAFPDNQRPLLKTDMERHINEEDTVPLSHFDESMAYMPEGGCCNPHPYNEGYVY
Summary of the method: as §1

ERF = target: T5, ERF (Homo sapiens, UniProt P50548 1-548)
T5 sequence: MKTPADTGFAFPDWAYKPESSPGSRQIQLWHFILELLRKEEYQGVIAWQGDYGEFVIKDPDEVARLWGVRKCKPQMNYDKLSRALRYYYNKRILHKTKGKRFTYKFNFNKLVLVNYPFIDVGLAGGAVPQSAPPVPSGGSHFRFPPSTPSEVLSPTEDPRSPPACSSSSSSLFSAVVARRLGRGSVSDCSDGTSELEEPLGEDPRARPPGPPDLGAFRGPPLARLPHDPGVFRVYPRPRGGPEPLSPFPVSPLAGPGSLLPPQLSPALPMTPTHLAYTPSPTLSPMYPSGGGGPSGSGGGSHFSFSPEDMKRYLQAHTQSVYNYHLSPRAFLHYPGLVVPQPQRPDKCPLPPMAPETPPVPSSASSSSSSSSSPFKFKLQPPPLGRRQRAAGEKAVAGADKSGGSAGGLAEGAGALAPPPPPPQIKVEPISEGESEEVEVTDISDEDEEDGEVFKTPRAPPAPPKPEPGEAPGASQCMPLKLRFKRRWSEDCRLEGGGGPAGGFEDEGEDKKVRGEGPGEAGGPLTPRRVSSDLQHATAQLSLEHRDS
Summary of the method: as §1

ETV3L = target: T6, ETV3L (Homo sapiens, UniProt Q6ZN32 1-361)
T6 sequence: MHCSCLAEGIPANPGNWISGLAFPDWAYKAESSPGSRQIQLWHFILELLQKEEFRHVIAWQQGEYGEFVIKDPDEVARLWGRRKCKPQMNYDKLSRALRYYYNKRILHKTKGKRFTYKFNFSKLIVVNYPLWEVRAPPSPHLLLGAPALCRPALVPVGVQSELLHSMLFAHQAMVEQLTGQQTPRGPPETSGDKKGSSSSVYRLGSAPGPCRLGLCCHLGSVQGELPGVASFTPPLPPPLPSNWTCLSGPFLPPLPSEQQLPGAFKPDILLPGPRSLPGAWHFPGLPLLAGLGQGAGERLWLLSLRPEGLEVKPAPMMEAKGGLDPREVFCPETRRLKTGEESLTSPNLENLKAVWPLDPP
Summary of the method: as §1

ETS2 = target: T7, ETS2 (Homo sapiens, UniProt P15036 1-469)
T7 sequence: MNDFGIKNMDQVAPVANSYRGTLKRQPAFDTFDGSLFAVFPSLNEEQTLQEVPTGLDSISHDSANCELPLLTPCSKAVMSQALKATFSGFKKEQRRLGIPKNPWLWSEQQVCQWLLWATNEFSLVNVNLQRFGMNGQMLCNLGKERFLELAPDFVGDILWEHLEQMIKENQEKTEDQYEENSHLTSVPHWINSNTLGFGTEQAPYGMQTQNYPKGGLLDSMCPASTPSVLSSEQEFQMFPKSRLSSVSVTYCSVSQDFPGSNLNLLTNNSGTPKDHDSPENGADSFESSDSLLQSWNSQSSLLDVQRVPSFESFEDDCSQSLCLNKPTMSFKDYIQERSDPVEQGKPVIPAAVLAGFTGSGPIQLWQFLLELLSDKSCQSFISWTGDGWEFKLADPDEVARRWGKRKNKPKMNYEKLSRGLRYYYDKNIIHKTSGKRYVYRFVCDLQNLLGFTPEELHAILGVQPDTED
Summary of the method: as §1

ETV7 = target: T8, ETV7 (Homo sapiens, UniProt Q9Y603 1-341)
T8 sequence: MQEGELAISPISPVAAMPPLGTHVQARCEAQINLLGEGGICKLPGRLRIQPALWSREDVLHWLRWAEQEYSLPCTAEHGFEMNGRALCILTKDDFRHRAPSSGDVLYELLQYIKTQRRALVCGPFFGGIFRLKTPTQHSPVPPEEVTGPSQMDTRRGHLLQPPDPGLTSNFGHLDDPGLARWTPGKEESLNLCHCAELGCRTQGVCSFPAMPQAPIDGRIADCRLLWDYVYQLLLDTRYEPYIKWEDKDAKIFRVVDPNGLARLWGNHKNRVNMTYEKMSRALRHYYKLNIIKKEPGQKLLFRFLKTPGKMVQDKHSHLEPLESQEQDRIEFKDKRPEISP
Summary of the method: as §1

ETV6 = ETV6 (Homo sapiens, UniProt P41212 1-452)
Sequence of ETV6 (P41212 whole entry): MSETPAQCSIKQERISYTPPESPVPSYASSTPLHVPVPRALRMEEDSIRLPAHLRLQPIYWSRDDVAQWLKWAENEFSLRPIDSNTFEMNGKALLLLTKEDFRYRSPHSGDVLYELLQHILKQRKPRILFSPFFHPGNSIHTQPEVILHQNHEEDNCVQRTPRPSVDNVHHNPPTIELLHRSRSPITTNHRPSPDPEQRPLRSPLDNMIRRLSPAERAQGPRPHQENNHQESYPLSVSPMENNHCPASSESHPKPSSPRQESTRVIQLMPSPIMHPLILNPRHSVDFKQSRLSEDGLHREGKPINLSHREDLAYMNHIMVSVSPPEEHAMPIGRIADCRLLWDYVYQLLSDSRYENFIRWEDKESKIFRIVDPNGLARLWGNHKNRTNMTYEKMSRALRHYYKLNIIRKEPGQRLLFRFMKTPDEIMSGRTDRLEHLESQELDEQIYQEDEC
Summary of the method: as §1

Sequence: CGCACG
- binding signal (GABPA): 1.02 fold enrichment (6-mer frequency, TF over GST control)
- binding signal (ELF1): 1.01 fold enrichment (6-mer frequency, TF over GST control)
- binding signal (SPIB): 1.06 fold enrichment (6-mer frequency, TF over GST control)
- binding signal (FEV): 1.02 fold enrichment (6-mer frequency, TF over GST control)
- binding signal (ETV5): 1.06 fold enrichment (6-mer frequency, TF over GST control)
- binding signal (ELF4): 1.04 fold enrichment (6-mer frequency, TF over GST control)
- binding signal (ELK4): 1.1 fold enrichment (6-mer frequency, TF over GST control)
- binding signal (ETV2): 1.09 fold enrichment (6-mer frequency, TF over GST control)
- binding signal (ETV1): 1.04 fold enrichment (6-mer frequency, TF over GST control)
- binding signal (ERF): 1.06 fold enrichment (6-mer frequency, TF over GST control)
- binding signal (ETV3L): 1.01 fold enrichment (6-mer frequency, TF over GST control)
- binding signal (ETS2): 1.02 fold enrichment (6-mer frequency, TF over GST control)
- binding signal (ETV7): 1.06 fold enrichment (6-mer frequency, TF over GST control)
- binding signal (ETV6): 1.08 fold enrichment (6-mer frequency, TF over GST control)
